Values joined by “and” are separate entries in the source; they are usually repeats but may differ in a detail not shown here. Equal entries are not always repeated. In all, about 2,200 compounds went through this assay and about 1,200 (55%) were called active. The limit is not given here; nearly all actives have IC50 up to about 92 µM. So high a share suggests a set chosen from earlier hits. Some of the results follow.
Experiment: counter assay for TAg ATPase ADP read-out – biochemical, ADP-Hunter, fluorescence, counter-screen (AID 2501);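 also: purified T antigen ATPase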
Settings: series mostly up to 100 µM

Row | SMILES | IC50
1 | Cc1cc(S(=O)(=O)Nc2c(C)nc3nc[nH]n3c2=O)ccc1F | inactive
2 | CCCOc1ccc(Cc2nn3c(=O)/c(=C/c4ccco4)sc3nc2=O)cc1 | inactive
3 | c1ccc(-c2ccc3c(c2)NCCN3)cc1 | 7.7 µM (active)
4 | O=C1/C(=N/n2cnnc2)c2ccccc2N1Cc1ccccc1 | inactive
5 | O=C(CCO)c1ccc(O)cc1 | inactive
6 | O=S1(=O)N=C(Nc2ccc(O)cc2)c2ccccc21 | 3.57 µM (active)
7 | COc1cc(CNc2ccc(N3CCOCC3)cc2)ccc1OCC(=O)NC(C)(C)C | 4.7 µM (active)
8 | N#Cc1c(-c2ccco2)c2c([nH]c1=S)CCCC2 | 95.5 µM (active)
9 | CC(c1ccncn1)N(C)Cc1nc(Cc2ccccc2F)no1 (stereo not drawn) | inactive
10 | COc1ccc(/C=N\NC(=O)c2ccc(=O)[nH]n2)cc1O | 3.12 µM (active)
11 | O=C(Nc1ccc2[nH]c(=O)[nH]c2c1)c1cccc([N+](=O)[O-])c1 | inactive
12 | Nc1c(C(=O)NC2CC2)sc2nc3c(c(-c4ccco4)c12)CC/C3=C/c1ccco1 | inactive
13 | COc1cc(/C=N/NC(=O)CNC(=O)c2ccco2)ccc1O | 2.71 µM (active)
14 | O=C(NC(=S)Nc1ccc(O)cc1)c1cncc(Br)c1 | 3.94 µM (active)
15 | Nc1nc[nH]c(=O)c1N=Cc1ccccc1 | 12.2 µM (active)
16 | CN(C)c1ccc(NC(=O)CN2CCN(c3ccc(F)cc3)CC2)cc1 | 2.66 µM (active)
17 | COc1ccc(NC(=O)N2CCCc3cc(C)ccc32)c(OC)c1 | inactive
18 | O=S(=O)(Nc1c(O)ccc2ccccc12)c1ccc(F)cc1 | inactive
19 | CCN(CC)c1ccc(C(=O)n2cnc3ccccc32)cc1 | inactive
20 | COc1ccccc1N1CCN(/N=C/c2ccc(O)c(O)c2)CC1 | 5.45 µM (active)
21 | Brc1ccc(-c2nn3c(-c4ccco4)nnc3s2)o1 | inactive
22 | Cc1ccc(-c2ccc(/C=C3\C(=O)ON=C3c3ccccc3)o2)c([N+](=O)[O-])c1 | inactive

Row | SMILES | IC50
23 | COc1ccc(CC(=O)n2[nH]c(=O)ccc2=O)cc1OC | inactive
24 | CCN=C(Nc1ccc2c(c1)OCO2)SC1CC(=O)N(c2ccc(OC)cc2)C1=O (stereo not drawn) | inactive
25 | N=C1/C(=C\c2coc3ccc(O)cc3c2=O)C(=O)N=C2SC=CN12 | 84.9 µM (active)
26 | COc1ccc(-c2c(C)nn3c(-c4ccccc4)cc(C)nc23)cc1 | inactive
27 | COc1ccc(/C=N/NC(=O)CCc2n[nH]c(=O)[nH]c2=O)cc1O | 7.94 µM (active)
28 | COc1cccc(C(c2nnnn2Cc2ccco2)N2CCN(Cc3ccccc3)CC2)c1OC (stereo not drawn) | inactive
29 | CN(C)c1ccc(CNc2ccc3c(c2)ncn3C)cc1 | 13.5 µM (active)
30 | Cc1cccc(-n2c3nc(=O)[nH]c(=O)c-3cc3cc([N+](=O)[O-])ccc32)c1 | inactive
31 | COc1cccc(C(c2sc3nc(C)nn3c2O)N2CCN(c3ccccc3F)CC2)c1 (stereo not drawn) | inactive
32 | O=C(Nc1ccccc1F)c1coc(=O)c(Br)c1 | inactive
33 | Cc1ccc(NC(=O)CN2C(=O)N/C(=C/c3cc(C)n(-c4cccc(C(=O)O)c4)c3C)C2=O)cc1 | inactive
34 | CCCNC(=O)NS(=O)(=O)c1ccc(Cl)cc1 | inactive
35 | Nc1c(C=C2C=CC(=O)C=C2)c(=O)nc2sc(CC(=O)N3CCCCC3)nn12 | 12.5 µM (active)
36 | CC(=O)Nc1ccc(S(=O)(=O)N2CCN(Cc3ccccc3[N+](=O)[O-])CC2)cc1 | inactive
37 | CCOC(=O)c1sc(N)nc1C(C)C | inactive
38 | CCNC(=S)Nc1cc(OCC)c(N2CCOCC2)cc1OCC | 4.1 µM (active)
39 | CCCCN(CC)Cc1ccc(CNC(=S)Nc2ccc(C)cc2Cl)o1 | inactive
40 | COc1cc(/C=C2\NC(=S)N(C)C2=O)ccc1O | 3.23 µM (active)
41 | Oc1ccc(/C=N/Nc2nccnc2Cl)c(O)c1 | 11.8 µM (active)
42 | O=C(O)c1cc(N/N=C/c2cccc3ccccc23)ccc1Cl | inactive
43 | C=CCOc1cccc(CNc2ccc3[nH]c(=O)[nH]c3c2)c1 | 4.29 µM (active)
44 | O=C(CC(Sc1ccc(Br)cc1)C(=O)O)c1ccc(Br)cc1 (stereo not drawn) | inactive

Row | SMILES | IC50
45 | COc1ccc(-n2c(=O)c3c4c(sc3n3c(=S)[nH]nc23)CCC4)cc1 | 12 µM (active)
46 | COc1ccc(N2CCC(CNC(=O)Nc3cccc(OC)c3)C2)cc1 (stereo not drawn) | 3.36 µM (active)
47 | O=[N+]([O-])c1ccc(Sc2nc3ccccc3o2)c([N+](=O)[O-])c1 | inactive
48 | COc1ccc(N2CSC3=C(C#N)C(c4cc(OC)c(OC)cc4OC)CC(=O)N3C2)c(OC)c1 (stereo not drawn) | 78.4 µM (active)
49 | COc1ccc(N=Cc2c(O)cc(C)oc2=O)cc1 | 6.29 µM (active)
50 | CCCCn1nnnc1SCC(=O)Nc1ccc(N(C)C)cc1 | 3.37 µM (active)
51 | CC(=O)c1cccc(S(=O)(=O)N2CCCC(c3nc(-c4ccc(C)o4)no3)C2)c1 (stereo not drawn) | inactive
52 | COc1cc(C(c2c(C)[nH][nH]c2=O)c2c(C)[nH][nH]c2=O)ccc1OC(C)C | 69 µM (active)
53 | Cc1cc(C)nc(Nc2ccc(O)cc2)n1 | 3.35 µM (active)
54 | CC(C)CCn1c(=O)c2ccccc2n2c(=S)[nH]nc12 | 10.9 µM (active)
55 | CC(C)C1N=C2c3ccccc3N=C(SCC(=O)c3ccc(O)c(O)c3)N2C1=O (stereo not drawn) | 4.05 µM (active)
56 | CC1(C)Nc2ccc(O)cc2-c2c1ssc2=S | 14.6 µM (active)
57 | COc1cc(/C=C2/C(=O)ON=C2c2ccccc2)ccc1O | 14.4 µM (active)
58 | Cc1ccc2c(cnn2C(=O)CCC(=O)NCc2ccccc2Cl)c1 | inactive
59 | COc1ccc(/C=C(/C#N)C(=O)Nc2ccc(O)cc2)cc1C(=O)O | 2.62 µM (active)
60 | CC(=O)c1cccc(NC(=O)N2CCCC2C(=O)NCc2ccccc2)c1 (stereo not drawn) | inactive
61 | Cn1c(SCC(=O)c2ccc(O)c(O)c2)nnc1-c1cccs1 | 15.9 µM (active)
62 | Cc1ccc(-c2cc(C(=O)NCc3ccco3)c3ccccc3n2)o1 | inactive
63 | Cc1ccc(/C(O)=C2/C(=O)C(=O)OC2c2ccc(Cl)cc2)cc1 (stereo not drawn) | inactive
64 | CCn1c(SCC(=O)Nc2ccccc2C)nnc1-c1ccccc1O | inactive
65 | Cc1nnc(Nc2ccc(O)cc2)[nH]c1=O | 3.89 µM (active)
66 | CCOC(=O)C1(CCc2ccccc2)CCN(C(=O)CCc2cnn(C)c2)CC1 | inactive

Row | SMILES | IC50
67 | CCN(C(=O)CN1CCN(c2ccc(O)cc2)CC1)c1c(N)n(Cc2ccccc2)c(=O)[nH]c1=O | 4.79 µM (active)
68 | CC(=O)N1CCN(c2ccc(NCc3ccc(C)s3)cc2)CC1 | 3.62 µM (active)
69 | S=c1[nH]nc(COc2ccccc2)n1/N=C/C=C/c1ccco1 | inactive
70 | CN(C)c1nc(NCc2ccccc2)nc(N/N=C/c2ccc(Cl)cc2Cl)n1 | inactive
71 | COc1ccc(N2CCC(CNC(=S)Nc3ccc(C)cc3C)C2)cc1 (stereo not drawn) | 10.7 µM (active)
72 | COc1cc(/C=N\NC(=O)c2c(C)nc3cc(C)ccn23)ccc1O | 4.52 µM (active)
73 | O=C1CSC(=S)N1/N=C/c1ccc(O)c([N+](=O)[O-])c1 | inactive
74 | CCn1c(SCC(=O)c2ccc(O)c(O)c2)nnc1-c1ccccc1OC | 3.84 µM (active)
75 | COc1cc(/C=C(\C#N)C(=O)c2ccc(O)c(O)c2)cc(I)c1O | 12.3 µM (active)
76 | Oc1ccc(NC(=S)Nc2ccccc2)cc1 | 4.74 µM (active) and 4.32 µM (active)
77 | CCOC(=O)C1CCN(c2nc(N)c3c(N)nc(SCC(=O)O)cc3c2C#N)CC1 | inactive
78 | Cc1cccc(C(=O)Nc2ccc(C(=O)N/N=C/c3ccc4c(c3)OCO4)cc2)c1 | inactive
79 | Cc1cccc(C(=O)NCC(=O)OCC(=O)c2ccc(Cl)s2)c1 | inactive
80 | Cc1cc(C)nc(NC2=NCC(=O)N2c2cc(Cl)cc(Cl)c2)n1 | inactive
81 | C#CCOCCOCCOCCNc1nc(N2CCN(C(=O)CCCCCCCCCCNC(=O)[C@H](CCCN=C(N)N)n3cc(C[C@@H](C)CC)nn3)CC2)nc(N2CCN(C(=O)CCCCCCCCCCNC(=O)[C@@H]([C@H](C)CC)n3cc(CCCCCN)nn3)CC2)n1 | inactive
82 | CCN=c1scc(C)n1/N=C/c1cc(Br)c(O)c(OC)c1 | 14.6 µM (active)
83 | CN1CSC2=C(C#N)C(c3cccc(OCc4ccccc4)c3)CC(=O)N2C1 (stereo not drawn) | 21.8 µM (active)
84 | Oc1ccc(/C=N/Nc2cc(N3CCCC3)nc(N3CCCC3)n2)cc1O | 31.9 µM (active)
85 | CCCN1CCN(C(=O)c2cc(COc3ccc4ncccc4c3)on2)CC1 | inactive
86 | Oc1cnn(-c2ccccc2)c1 | 7.63 µM (active)
87 | Cc1cc2ccccc2n1CCNC(=O)COc1ccc2ccccc2c1 | inactive
88 | COC(=O)/C=C1/N/C(=N\c2nc(C)cc(C)n2)N(c2ccc(Cl)cc2)C1=O | inactive

Source: PubChem BioAssay AID2501 (Southern Research Specialized Biocontainment Screening …, 2010)
